From PubChem BioAssay (NCATS)
Results filed as inconclusive are left out. Entries that show only a call come without a potency. The source made the active and inactive calls. Calls come from the whole dose curve; as a rule, active = well fitted curve in the direction sought with a large enough effect; inconclusive = small, poorly fitted or top-dose-only effect, or another doubt; inactive = no such curve, though single readings can be large; an effect the other way counts as inactive or inconclusive.

How the values were obtained:
[1] = Quantitative highthroughput screen to assess conditional lethalithy of NOMO1 cells grown in RPMI1640 with untreated serum (RPMI+s) (AID 1963876); note: nearly all actives have a fitted effect of over 35% in size
Outline: (§1)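 Each medium arm—HPLM with 10% dialyzed FBS, or RPMI1640 with 5 mM glucose and 10% untreated or dialyzed FBS—was screened against an 11-point, 3-fold compound titration for 48 h at 37 °C, with CellTiter-Glo luminescence as endpoint.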

[2] = Quantitative highthroughput screen to assess conditional lethalithy of NOMO1 cells grown in RPMI1640 with dialyzed fetal bovine serum (RPMI+ds) (AID 1963877); note: nearly all actives have a fitted effect of over 30% in size; for viability: series mostly up to about 46 µM
Outline: as §1

[3] = Quantitative highthroughput screen to assess conditional lethalithy of NOMO1 cells grown in Human Plasma-Like Medium with dialyzed fetal bovine serum (HPLM+ds) (AID 1963878); note: nearly all actives have a fitted effect of over 35% in size
Outline: as §1

[4] = Quantitative highthroughput screen to assess conditional lethalithy of P12 Ichikawa cells grown in Human Plasma-Like Medium with dialyzed fetal bovine serum (HPLM+ds) (AID 1963879); conditions: Potency: viability; note: nearly all actives have a fitted effect of over 35% in size; for viability: series mostly up to about 46 µM
Outline: as §1

[5] = Quantitative highthroughput screen to assess conditional lethalithy of P12 Ichikawa cells grown in RPMI1640 with dialyzed fetal bovine serum (RPMI+ds) (AID 1963880); conditions: Potency: P12-Ichikawa viability; note: nearly all actives have a fitted effect of over 35% in size
Outline: as §1

[6] = Quantitative highthroughput screen to assess conditional lethalithy of P12 Ichikawa cells grown in RPMI1640 with untreated serum (RPMI+s) (AID 1963881); conditions: Potency: viability; note: nearly all actives have a fitted effect of over 35% in size; for viability: series mostly up to about 46 µM
Outline: as §1

[7] = Quantitative highthroughput screen to assess conditional lethalithy of SEM cells grown in Human Plasma-Like Medium with dialyzed fetal bovine serum (HPLM+ds) (AID 1963882); note: nearly all actives have a fitted effect of over 35% in size; for viability: series mostly up to about 46 µM
Outline: as §1

[8] = Quantitative highthroughput screen to assess conditional lethalithy of SEM cells grown in RPMI1640 with unreated serum (RPMI+s) (AID 1963883); note: nearly all actives have a fitted effect of over 35% in size
Outline: as §1

[9] = Quantitative highthroughput screen to assess conditional lethalithy of SEM cells grown in RPMI1640 with dialyzed fetal bovine serum (RPMI+ds) (AID 1963884); note: nearly all actives have a fitted effect of over 35% in size; for viability: series mostly up to about 46 µM
Outline: as §1
Potency is the fitted concentration of half-maximal effect.

Compound	Potency [1]	Potency [2]	Potency [3]	Potency [4]	Potency [5]	Potency [6]	Potency [7]	Potency [8]	Potency [9]
Fc1ccc(C(c2ccc(F)cc2)N2CCN(CC=Cc3ccccc3)CC2)cc1	inactive	inactive	inactive	inactive	inactive	inactive	inactive	inactive	
C=C1C(=O)O[C@H]2[C@@H]1CCC(C)=CCC[C@@]1(C)O[C@@H]21	4690 nM (active)	5900 nM (active)	2350 nM (active)	2350 nM (active)	2350 nM (active)	2640 nM (active)	1320 nM (active)	833 nM (active)	1480 nM (active)
CCOc1cc(C=C2C(=O)N(c3ccccc3)N=C2C)cc(Cl)c1OCC(=O)OC	inactive	inactive	inactive	inactive	inactive	inactive			
CS[C@H]1SC[C@@H]2C(=O)N(C)[C@H](C(C)C)C(=O)OC[C@H](NC(=O)c3cnc4ccccc4n3)C(=O)N[C@H](C)C(=O)N(C)[C@@H]1C(=O)N(C)[C@H](C(C)C)C(=O)OC[C@H](NC(=O)c1cnc3ccccc3n1)C(=O)N[C@H](C)C(=O)N2C	20.9 nM (active)	20.9 nM (active)	14.8 nM (active)	20.9 nM (active)	10.5 nM (active)	14.8 nM (active)	3.7 nM (active)	2.6 nM (active)	
CCN(CC)CCNC(=O)c1c(C)[nH]c(C=C2C(=O)Nc3ccc(F)cc32)c1C	303 nM (active)	303 nM (active)	171 nM (active)	270 nM (active)	340 nM (active)	481 nM (active)			
CC=CC(=O)N(CC)c1ccccc1C	inactive	inactive	inactive	inactive	inactive	inactive	inactive		
CO[C@H]1C=CC=C(C)C(=O)NC2=CC(=O)C(NCCN(C)C)=C(C[C@@H](C)C[C@H](OC)[C@@H](O)[C@@H](C)C=C(C)[C@@H]1OC(N)=O)C2=O	743 nM (active)	662 nM (active)	662 nM (active)	4690 nM (active)	935 nM (active)	743 nM (active)	166 nM (active)	148 nM (active)	118 nM (active)
COc1cccc2c1C(=O)c1c(O)c3c(c(O)c1C2=O)C[C@@](O)(C(=O)CO)C[C@H]3O[C@H]1C[C@H](N)[C@H](O)[C@H](C)O1	2960 nM (active)	2960 nM (active)	2350 nM (active)	1660 nM (active)	2090 nM (active)	1320 nM (active)	469 nM (active)	418 nM (active)	
CCOc1ccc(Cc2cc([C@@H]3O[C@H](CO)[C@@H](O)[C@H](O)[C@@H]3O)ccc2Cl)cc1	inactive	inactive	inactive	inactive	inactive	inactive	inactive	inactive	inactive
CNC[C@@H](O)[C@@H](O)[C@H](O)[C@H](O)CO	inactive	inactive	526 nM (active)	inactive	inactive	inactive			
NC[C@H]1O[C@H](O[C@H]2[C@@H](O)[C@@H](O[C@H]3O[C@H](CO)[C@@H](O)[C@H](N)[C@@H]3O)[C@H](N)C[C@@H]2N)[C@H](N)C[C@H]1O	inactive	inactive	inactive	inactive	inactive	inactive	inactive	inactive	inactive
C[C@@H]1CC=CC=CC=CC=C[C@@H](O[C@@H]2O[C@H](C)[C@@H](O)[C@H](N)[C@H]2O)C[C@@H]2O[C@](O)(C[C@@H](O)C[C@@H]3O[C@@H]3C=CC(=O)O1)C[C@H](O)[C@@H]2C(=O)O	inactive	inactive	inactive	inactive	inactive	inactive	inactive	inactive	inactive
NC(=O)c1ncn([C@@H]2O[C@H](CO)[C@@H](O)[C@@H]2O)c1O	inactive	inactive	inactive	inactive	inactive	inactive	inactive	inactive	inactive
CC[C@H]1OC(=O)[C@H](C)C(=O)[C@H](C)[C@@H](O[C@H]2O[C@H](C)C[C@H](N(C)C)[C@@H]2O)[C@](C)(OC)C[C@@H](C)C(=O)[C@H](C)[C@H]2N(CCCCn3cnc(-c4cccnc4)c3)C(=O)O[C@]12C	inactive	inactive	inactive	inactive	inactive	inactive	inactive	inactive	inactive
O=C1NC(=O)C(=Cc2ccc3nccc(-c4ccncc4)c3c2)S1	2640 nM (active)	1320 nM (active)	662 nM (active)	7430 nM (active)	1870 nM (active)	1870 nM (active)	935 nM (active)	935 nM (active)	833 nM (active)
O=C1NC(=O)C(=Cc2ccc3nccnc3c2)S1	inactive	inactive	inactive	inactive	inactive	inactive	inactive	inactive	inactive
COc1cc(N2CCC(C(N)=O)CC2)ccc1Nc1nc(N)c(Cl)c(Nc2ccccc2S(=O)(=O)C(C)C)n1	20900 nM (active)	16600 nM (active)	16600 nM (active)	23500 nM (active)	18700 nM (active)	18700 nM (active)	8330 nM (active)	4180 nM (active)	9350 nM (active)
